Assay outcomes deposited in PubChem BioAssay by ICCB-Longwood Screening Facility, Harvard Medical School.
Shown are actives, neighbours in structure and some others; about 0.52% of the full set was active somewhere.
Sa growth 42C: blocks Staphylococcus aureus growth. S. aureus RN4220 growth, OD600, 20 h, 42 °C; hits give low values. relative growth, % (test concentration not listed). actives 0.53% (n = 170,000). AID 720641;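 active = relative growth at most 50% at the other temperature and 20+ points below 30 °C, or under 10% at both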
Sa helicase inh: S. aureus DNA helicase inhibition; inhibition, % (test concentration not listed); purified S. aureus helicase, fluorescence unwinding assay; actives 0.05% (n = 120,000); in the data active = inhibition above about 25%, passing the limit was not always enough;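 also: 0% = mean of negative control wells and 100% = mean of positive control wells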
* hit, by the source's call; ! = not active in a repeat.

Screening c1ccc(Cc2nc3c4cnn(Cc5ccccc5)c4ncn3n2)cc1 returned Sa growth 42C 92 and Sa helicase inh 0.
Screening O=c1c2c(nc3c(-c4ccccc4)c[nH]n13)CCC2 returned Sa growth 42C 0.1* and Sa helicase inh 18.
`O=S(=O)(c1ccc(OC(F)(F)F)cc1)N1CCN(Cc2nnc(-c3ccco3)o2)CC1` gave Sa growth 42C 84 and Sa helicase inh 17.
Clc1ccc(CSc2nnc(Cc3cccs3)n2C2CC2)cc1Cl was read as Sa growth 42C 63 and Sa helicase inh 2.
`CCS(=O)(=O)c1oc(-c2ccc(F)cc2)nc1S(=O)(=O)c1ccccc1` gave Sa growth 42C 2.2*.
For O=C1N(Cc2ccccc2)c2cccc3cccc(c23)N1Cc1ccccc1 the results were Sa growth 42C 113 and Sa helicase inh -1.
Screening CC(C)Oc1cccc(-c2nc(-c3ccccn3)no2)c1 returned Sa growth 42C 89 and Sa helicase inh 8.
N#Cc1ccc(CSc2nc(-c3cccs3)c3c(c2C(=O)O)CCCC3)cc1 was read as Sa growth 42C 0.1* and Sa helicase inh 15.
Screening O=C1c2ccccc2-c2nc3nonc3nc21 returned Sa growth 42C 53 and Sa helicase inh -32.
O=c1[nH]c(=O)n(C2CCCO2)cc1F (centres undefined) was read as Sa growth 42C 6.6*! and Sa helicase inh -14.
CCC(C)S(=O)(=O)c1oc(-c2cccs2)nc1S(=O)(=O)c1ccccc1 (centres undefined) was read as Sa growth 42C 3.7*.
For CCOC(NC(=O)Nc1ccc(Br)cc1)(C(F)(F)F)C(F)(F)F the results were Sa growth 42C -0.7*.
`O=C(Oc1ccccc1-c1nc(-c2ccccc2)no1)c1ccccc1` gave Sa growth 42C 122 and Sa helicase inh 2.
For Brc1ccccc1-c1nc2ccccc2c2nc3ccccc3n12 the results were Sa growth 42C 111 and Sa helicase inh 9.
For Cc1nn2c(-c3ccccc3)cc(-c3ccccc3)nc2c1-c1ccc(Cl)cc1 the results were Sa growth 42C 110.
CC[C@H]1OC(=O)[C@H](C)[C@@H](O[C@H]2C[C@@](C)(OC)[C@@H](O)[C@H](C)O2)[C@H](C)[C@@H](O[C@@H]2O[C@H](C)C[C@H](N(C)C)[C@H]2O)[C@](C)(O)C[C@@H](C)/C(=N\OCOCCOC)[C@H](C)[C@@H](O)[C@]1(C)O was read as Sa growth 42C 0.1*.
For Clc1ccc(/C=N/c2ccccn2)cc1 the results were Sa growth 42C 1.3* and Sa helicase inh 12.
`C=CCN(CC=C)S(=O)(=O)c1ccc(C(=O)Nc2nnc(COC)o2)cc1` gave Sa growth 42C 22 and Sa helicase inh -8.
`CN(C)c1ccc(O)c2c1C[C@H]1C[C@H]3[C@H](N(C)C)C(=O)C(C(N)=O)=C(O)[C@@]3(O)C(=O)C1=C2O` gave Sa growth 42C -0.4*.
For Cc1noc(C)c1C(=O)Nc1nnc(SCC(=O)O)s1 the results were Sa growth 42C 104 and Sa helicase inh -12.
O/N=C/c1cn(-c2ccccc2)nc1-c1cccs1 was read as Sa helicase inh -6.
For CCOc1ccc(NC(=O)C2NC(=O)CC2c2ccccc2)cc1 (centres undefined) the results were Sa growth 42C 89 and Sa helicase inh 10.
`Fc1ccc(Nc2nc3nonc3nc2Nc2ccccc2F)cc1` gave Sa growth 42C -0.6* and Sa helicase inh 17.
`CO/N=C(\C(=O)NC1C(=O)N2C(C(=O)OCOC(=O)C(C)(C)C)=C(/C=C\c3scnc3C)CSC12)c1csc(N)n1` (centres undefined) gave Sa growth 42C 5.1*.
O=C(CSc1nncs1)NCCN1C(=O)CSC1=O was read as Sa growth 42C 91 and Sa helicase inh 15.
`Cc1cc(Oc2ccccc2)nc(-c2ccc(Br)cc2)n1` gave Sa growth 42C 88 and Sa helicase inh 14.
CCOC(=O)N1CCC(N(CCOC)C(=S)Nc2ccc(C)cc2C)CC1 was read as Sa growth 42C 102 and Sa helicase inh 4.
`CCNS(=O)(=O)c1ccc(OC)c(C(C)(C)C)c1` gave Sa growth 42C 93 and Sa helicase inh -18.
For CCc1ccccc1NC(=O)CSc1nc2c(c(=O)n(C)c(=O)n2C)n1C the results were Sa growth 42C 84 and Sa helicase inh -2.
Screening COc1ccc(C(=O)NCC(c2ccc3c(c2)OCO3)N2CCOCC2)cc1 (centres undefined) returned Sa growth 42C 85.
Screening COc1ccc(NC(=O)NC2CCCN2S(=O)(=O)c2ccc(Cl)cc2)cc1 (centres undefined) returned Sa growth 42C 96 and Sa helicase inh -11.
Screening CCOC(=O)C(C(N)=O)C1(O)OC(c2ccccc2)=CC1=O (centres undefined) returned Sa growth 42C 106 and Sa helicase inh 2.
For Cc1ccc(Cc2c(C)nc3c(-c4ccccc4)c(C)[nH]n3c2=O)cc1 the results were Sa growth 42C 108.
For COC(=O)c1c(C)[nH]c(C(=O)CN(C)CC(=O)Nc2c(C)cc(C)cc2C)c1C the results were Sa growth 42C 117 and Sa helicase inh 30*.
`O=C(Nc1cccc(Cl)c1)c1c(NC(=O)C(F)(F)F)sc2c1CCCC2` gave Sa growth 42C -1.2*.
`c1ccc(-c2cccc(-c3ccccn3)n2)nc1` gave Sa growth 42C 2.4* and Sa helicase inh 12.
For COc1ccc(-c2cc(C(=O)N3CCC(C(N)=O)CC3)c3ccccc3n2)cc1 the results were Sa growth 42C 97 and Sa helicase inh -26.
Cc1ccccc1Cn1nnc2c(=O)[nH]c(C3CCN(C(=O)c4ccc(F)cc4)CC3)nc21 was read as Sa growth 42C 19.
For Cc1cccc2nc(-c3ccccn3)c(Nc3ccccc3)n12 the results were Sa growth 42C 103.
CCCn1cnc2cc(NCc3ccc(Cl)cc3Cl)ccc21 was read as Sa growth 42C 0.5* and Sa helicase inh 3.
For CCCCCOc1ccc(C(=O)CCN2CCOCC2)cc1 the results were Sa growth 42C 13* and Sa helicase inh 8.
Screening CCc1c(C)sc2c1CCN(Cc1ccccc1C#N)C2c1ccccc1 (centres undefined) returned Sa growth 42C 98.
O=C(CCn1nc(C(F)(F)F)cc1C1CC1)NCCC1=CCCCC1 was read as Sa growth 42C 80 and Sa helicase inh 7.
O=C(N[C@@H](CO)[C@H](O)c1ccc([N+](=O)[O-])cc1)C(Cl)Cl was read as Sa growth 42C 0.2*.
For COc1cccc(Cn2nnc3c(=O)[nH]c(C4CCCN(C(=O)c5ccc(C)cc5)C4)nc32)c1 (centres undefined) the results were Sa growth 42C 79.
Screening CCN(CC1COc2ccccc2O1)Cn1c(=O)oc2ccccc21 (centres undefined) returned Sa growth 42C 103 and Sa helicase inh -5.
CCOC(=O)Nc1ccc(OC)cc1OC was read as Sa growth 42C 105.
Screening N#CSc1cnc(NC2CCCCC2)s1 returned Sa growth 42C 5.0* and Sa helicase inh -2.
`COc1ccc(C(=O)Cn2cnc3c(cnn3C(C)(C)C)c2=O)cc1` gave Sa growth 42C 94 and Sa helicase inh 2.
Screening O=C(Cn1ncc2c(=O)oc3ccccc3c21)Nc1ccc2c(c1)OCCO2 returned Sa growth 42C 101 and Sa helicase inh 9.
For Cc1c(CN(C)C)c2c(n1C)C(=O)c1ccc(Br)cc1-2 the results were Sa growth 42C 87 and Sa helicase inh 64*.
Screening COC(=O)c1ccccc1NC(=O)c1c(C)nc2ccccn12 returned Sa growth 42C 83 and Sa helicase inh -5.
For O=c1c(-c2ccn(-c3ccccc3)n2)c(O)c2ccccc2n1-c1ccccc1 the results were Sa growth 42C 99 and Sa helicase inh -3.
O=C(NC(Cc1c[nH]c2ccccc12)C(=O)NNC1=NCCC1)c1ccccc1 (centres undefined) was read as Sa growth 42C 84 and Sa helicase inh -13.
Screening Cc1nc2c(C(=O)NCCc3ccccc3)c[nH]n2c(=O)c1Cc1ccc(F)cc1Cl returned Sa growth 42C -0.2*.
For CCOC(=O)N1CCN(CC(O)COC2C3(C)CCC(C3)C2(C)C)CC1 (centres undefined) the results were Sa helicase inh 12.
CN(C)c1ccc(C(=S)N2CCN(C(c3ccccc3)c3ccccc3)CC2)cc1 was read as Sa growth 42C 79 and Sa helicase inh 10.
